Assay in all cases: NCI-60 one-dose screen, 48 h (100 = growth as untreated, 0 = no growth, -100 = all killed)
In one assay the test system is NCI-H226 lung. The conditions noted are these: 10 µM.
In a further assay the test system is HOP-62 NSCLC. The conditions noted are these: 10 µM unless noted.
In the next assay the test system is NCI-H460 lung. The conditions noted are these: 10 µM unless noted.
The next assay has as its system HOP-92 NSCLC. The following applies: 10 µM unless noted.
The subject of a further assay is NCI-H522 lung. The conditions noted are these: 10 µM.
The test system of the next assay is A549/ATCC NSCLC. The following applies: 10 µM unless noted.
A further assay has as its system 786-0 renal. The following applies: 10 µM unless noted.
The test system of a further assay is COLO 205 colon. The following applies: 10 µM unless noted.
The subject of the next assay is NCI-H322M lung. The conditions noted are these: 10 µM unless noted.

The panel holds about 83,000 compounds, 20% with a hit somewhere; the sample as a whole holds those more often.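 Compound tested at a single concentration for 48 hours in 96-well plates; a percent growth value below 10 was scored as active.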 Values without a mark were called inactive. Calls of active or inactive are those of the source.

We go through 16 molecules from PubChem BioAssay (NCI).

In the case of `O=C(Nc1ccc(Cl)c(Cl)c1)NC(CO)(CO)CO`, the growth was 97.5% in the assay with NCI-H226 lung; 88.1% in the assay on HOP-62 NSCLC; 103% in the assay on NCI-H460 lung; 79.9% in the assay with HOP-92 NSCLC; 88.7% with NCI-H522 lung; 97.4% in the assay with A549/ATCC NSCLC. In addition, the figures for the growth in the assay with 786-0 renal and in the assay on COLO 205 colon were 92.3% and 106%, respectively.
As to `FC(F)(F)c1cc(CNc2nc(Cl)ncc2Br)cc(C(F)(F)F)c1`, the growth in the assay on NCI-H226 lung is 93.9%; in the assay on HOP-62 NSCLC, 90.5%; with HOP-92 NSCLC it was 71%; with NCI-H522 lung, 62.3%; with A549/ATCC NSCLC, 83%; with 786-0 renal, 84.6%. The growth in the assay with COLO 205 colon was 103%.
As to `CC1(C)N=C(N)N=C(N)N1c1cccc(/C=C/C=C/c2cccc([N+](=O)[O-])c2)c1`, the growth in the assay on NCI-H226 lung is 76.9%; in the assay with HOP-62 NSCLC it was 104%; in the assay with HOP-92 NSCLC, 70.7%; with NCI-H522 lung, 27.6%; in the assay on A549/ATCC NSCLC, 28.2%; in the assay on 786-0 renal it was 91.9%. Moreover, in the assay on COLO 205 colon, the growth is 29.7%.
As for `O=C1C(Br)=C(c2ccccc2)C(=O)C(Br)=C1c1ccccc1`, the growth in the assay on NCI-H226 lung was 95.1%; in the assay on HOP-62 NSCLC, 111%; with NCI-H460 lung, 99.5%; in the assay on HOP-92 NSCLC, 92.1%; in the assay on NCI-H522 lung, -61% (active); in the assay with A549/ATCC NSCLC, 87.6%. In addition, the growth in the assay with 786-0 renal was 95.7%; in the assay on COLO 205 colon it was 90.9%.
Turning to `Cc1nc2cc(Nc3nc(Nc4ccc(F)cc4)nc(-c4cccs4)n3)ccc2n1Cc1ccccc1`, the growth in the assay on NCI-H226 lung is 65%; with HOP-62 NSCLC it was 92.3%; in the assay with NCI-H460 lung it was 39.6%; with HOP-92 NSCLC, 22%; in the assay with NCI-H522 lung it was 53.5%; in the assay on A549/ATCC NSCLC it was 43.1%. Also, the growth in the assay with 786-0 renal was 37.5%; in the assay on COLO 205 colon, 56.8%.
Turning to `COc1ccc(C(=O)C2=CC(=O)C(=O)C2)cc1OC`, the growth in the assay with NCI-H226 lung is 103%; in the assay with HOP-62 NSCLC, 94.1%; in the assay with NCI-H460 lung it was 103%; in the assay with HOP-92 NSCLC, 95.9%; in the assay on NCI-H522 lung, 86.6%; with A549/ATCC NSCLC it was 106%. In addition, the growth in the assay with 786-0 renal is 101%; in the assay on COLO 205 colon, 112%.
On to `O=C(c1ccc2ncc(-c3nc(NC4CC4)ncc3F)n2c1)N1CCOCC1`, for which the growth is 15.4% with NCI-H322M lung; 7.33% (active) in the assay on HOP-62 NSCLC; 4.24% (active) in the assay on NCI-H460 lung; -2.24% (active) in the assay on HOP-92 NSCLC; 72.6% in the assay on NCI-H522 lung; 13.9% in the assay on A549/ATCC NSCLC. Also, the growth with 786-0 renal was 9.09% (active).
`COc1ccc(Sc2ccc3[nH]c(=O)nc(N)c3c2)cc1`: the growth is 96.4% in the assay on NCI-H322M lung; 108% in the assay on HOP-62 NSCLC; 100% in the assay on NCI-H522 lung; 80.3% in the assay on A549/ATCC NSCLC; 104% with 786-0 renal; 106% in the assay on COLO 205 colon.
On to `CCCCCCCC/C=C\CCCCCCCCOc1cccc(CC(=O)NCC[N+]2(C)CCCCC2)c1`, for which the growth in the assay with NCI-H322M lung is 92.3%; in the assay on HOP-62 NSCLC, 67%; in the assay on NCI-H460 lung, 40.1%; in the assay on HOP-92 NSCLC it was 86.9%; in the assay with NCI-H522 lung, 63%; in the assay with A549/ATCC NSCLC, 82.3%. Besides, in the assay with 786-0 renal, the growth was 90.4%.
In the case of `Clc1cccc(Cl)c1Nc1ccc2nnc(-c3ccncc3)n2n1`, the growth with NCI-H322M lung is 88.5%; with HOP-62 NSCLC, 103%; with NCI-H460 lung it was 106%; in the assay on NCI-H522 lung, -74.4% (active); with A549/ATCC NSCLC, 104%; in the assay on 786-0 renal it was 104%. Further, the growth in the assay on COLO 205 colon is 110%.
Take `Nc1nc2c(s1)CCc1c-2c(Br)n(Cc2ccccc2)c1Br`: the growth with NCI-H322M lung is 99.8%; in the assay with HOP-62 NSCLC, 64.9%; in the assay on NCI-H460 lung, 98.2%; in the assay with NCI-H522 lung it was -74.9% (active); in the assay on A549/ATCC NSCLC it was 93.7%; in the assay on 786-0 renal it was 102%. Also, in the assay with COLO 205 colon, the growth was 85.6%.
On to `Oc1ccc(Cl)cc1CNc1nc2ccccc2[nH]1`, for which the growth is 101% in the assay with NCI-H322M lung; 82.7% in the assay on HOP-62 NSCLC; -33.9% (active) in the assay with NCI-H460 lung; 62% with NCI-H522 lung; -14.1% (active) in the assay with A549/ATCC NSCLC; 60.7% in the assay with 786-0 renal. In addition, the growth in the assay with COLO 205 colon is 65.1%.
As for `COc1ccc(Nc2nc(NCCNc3ccnc4cc(Cl)ccc34)nc(N3CCOCC3)n2)cc1`, the growth in the assay on NCI-H322M lung was 74.5%; in the assay on HOP-62 NSCLC it was 92.2%; in the assay with NCI-H460 lung it was 37.2%; in the assay with A549/ATCC NSCLC, 70.9%; with 786-0 renal it was 57.2%; in the assay with COLO 205 colon, -37.2% (active).
With `COc1cc(CNCCCN2C(=O)c3ccc4c5c(ccc(c35)C2=O)C(=O)N(CCCNCc2cc(OC)c(OC)c(OC)c2)C4=O)cc(OC)c1OC`, the growth is -24.2% (active) with NCI-H322M lung; -81.4% (active) with HOP-62 NSCLC; -80.7% (active) in the assay on NCI-H522 lung; -84.8% (active) in the assay with A549/ATCC NSCLC; -30% (active) in the assay on 786-0 renal; -92.6% (active) in the assay with COLO 205 colon.
Turning to `Cc1cc(NS(=O)(=O)c2ccc(NC(=O)COc3ccc(-c4cc5ccccc5[nH]4)cc3)cc2)no1`, the growth with HOP-62 NSCLC was -11.3% (active); in the assay on NCI-H460 lung it was 9.1% (active); in the assay with HOP-92 NSCLC it was 5.04% (active); with NCI-H522 lung it was 20.8%; in the assay with A549/ATCC NSCLC, 30.1%; in the assay on 786-0 renal it was 2.3% (active). Besides, the growth in the assay with COLO 205 colon is -50.5% (active).
For `CC1CCCCN1S(=O)(=O)c1ccc(CN=C=S)cc1` (stereo not drawn), the growth is 96.6% in the assay with NCI-H322M lung; 108% with HOP-62 NSCLC; 88.4% with NCI-H460 lung; 60.8% in the assay on HOP-92 NSCLC; 102% in the assay with A549/ATCC NSCLC; 55.9% with 786-0 renal. Further, the growth in the assay on COLO 205 colon is 52.8%.
